Results on 40 molecules are retold here after PubChem BioAssay (NCI).

The panel holds about 83,000 compounds, 20% with a hit somewhere; the sample as a whole holds those more often.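 In brief: 96-well plates, 48 h treatment, single concentration, percent growth endpoint.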 Values without a mark were called inactive. Active and inactive are the calls of the source.

The subject of this assay is A549/ATCC NSCLC. The experiment in a line: NCI-60 one-dose screen, 48 h (100 = growth as untreated, 0 = no growth, -100 = all killed). The note with it: 10 µM unless noted. How it is done: Growth inhibition of the A549/ATCC human Non-Small Cell Lung tumor cell line is measured as a screen for anti-cancer activity. Cells are grown in 96 well plates and exposed to the test compound for 48 hours. Compounds are tested at a single concentration, which is 10^-5 M for most compounds. The reported endpoint is percent growth (GI% or GIPRCNT), where numbers from 0 - 100% represent growth inhibition, and numbers from -100% - 0 represent cell death. For example, a value of 40 represents 60% growth inhibition. A value of 0 means no net growth occurred over the course of the experiment. A value of -40 indicates 40% of cells at the beginning of the experiment died by the end of the experiment. A value of -100 means all cells are dead at the end of the experiment.
NCI-60 Human Tumor Cell Lines Screen was performed using the standard one-dose NCI protocol, which is described in more detail at https://dtp.cancer.gov/discovery_development/nci-60/default.htm.
Compounds with GIPRCNT values below 10 were considered active. Activity score was based on GIPRCNT using the following formula: […]
Score is 0 for GIPRCNT values of 100 or above, 50 for GIPRCNT values of 0, and 100 for GIPRCNT values of -100.
Turning to `O=C(N/N=C/c1ccc([N+](=O)[O-])s1)c1[nH]c2ccc(Br)cc2c1-c1ccccc1`, the growth is 14.5%. For `CCOC(=O)c1c(Nc2ccccc2)nn2c(N)c(C#N)c(-c3ccc(OC)cc3)nc12`, the growth was 69%.

Take `O=C(c1ccc(O)cc1)C1[C@H](c2ccc(Cl)cc2)[C@@H](c2ccccc2)NC12C(=O)Nc1ccc(Cl)cc12` (stereo not given in full): the growth is 33.5%.

For the molecule `O=C1c2c(c3c4cc(Br)ccc4[nH]c3c3ccc4ccccc4c23)C(=O)N1CCO`, the growth is 91.7%.

For `O=C(CCCN1C(=O)/C(=C/c2ccccc2F)SC1=S)N1CCOCC1`, the growth is 93.1%. In the case of `CS(=O)(=O)c1ccc(-c2nc3ccccn3c2/C=N/Nc2nc(-c3ccc(Br)cc3)cs2)cc1`, the growth is 109%.

For `O=C(CSc1nnc(-c2ccc3nc(-c4ccc(Cl)cc4)[nH]c3c2)o1)Nc1ccc(C(=O)/C=C/c2ccc(Cl)cc2)cc1`, the growth is 95.5%. The same measure for `Nc1nc(N)c2c(n1)NC(c1ccc(F)cc1)CC(c1ccc(Nc3nc(NCCO)nc(Nc4ccc(Cl)cc4)n3)cc1)=N2` (stereo not given): 57%; for `N#Cc1nc(-c2ccccc2)oc1S(=O)(=O)N1CCCCC1`: 98.7%.

As to `Clc1ccc2oc3c(NCCCN4CCOCC4)c4ccccc4nc3c2c1`, the growth is 25.1%.

As to `CCCC(=O)NC(c1cccnc1)c1cc(C)c2cccnc2c1O` (stereo not given), the growth is 48.4%. In the case of `Cn1c(SCC(=O)Nc2ccc(-c3nc4ccc([N+](=O)[O-])cc4[nH]3)cc2)nc2ccccc2c1=O`, the growth was 89.5%. The same measure for `COc1cccc(N2CCN(c3ncnc4c3[nH]c3ccc(F)cc34)C[C@@H]2C)c1`: 2.18% (active). Turning to `CS(=O)(=O)c1ccc(-c2nc3ccccn3c2/C=N/Nc2nc(-c3ccc(Cl)cc3)cs2)cc1`, the growth is 98.2%. The same measure for `Fc1ccc(-c2nc(C(Cl)Cl)nc3cc(-c4ccccc4)nn23)cc1`: -45.1% (active).

`Cc1nc(-c2cc3ccccc3oc2=O)ccc1C(=O)/C=C/c1ccc(N2CCOCC2)cc1`: the growth is 91.6%. On to `COc1ccc(/C=C2\SC(=Nc3cc(C)[nH]n3)NC2=O)cc1`, for which the growth is 102%.

Take `CCCCN1C(=O)/C(=c2\sc3n(c2=O)C2C(NN=3)N(CC)C(=O)N2CC)c2cc(Cl)ccc21` (stereo not given): the growth is 89.3%. Turning to `Cc1[nH]nc2ncc(C#Cc3cncc(C(=O)Nc4ccc(CN5CCN(C)CC5)c(C(F)(F)F)c4)c3)cc12`, the growth was 23.9%. As to `CCN1CCN(/C(=N\c2sc(-c3ccccc3)nc2-c2ccccc2)c2ccccc2)CC1`, the growth is 80.2%. Take `O=C(CSc1nc2sc3c(c2c(=O)n1-c1ccc(Cl)cc1)CCCC3)NNC(=O)Nc1ccc(Cl)c(C(F)(F)F)c1`: the growth was 34%. The same measure for `COc1cc(/C=C/C(=O)c2ccc(Cl)cc2)ccc1Oc1nc(NCCO)nc(N2CCOCC2)n1`: 103%. As for `COc1ccc(CNS(=O)(=O)/N=C2\NC(=O)NC2=C(Cl)Cl)cc1`, the growth is 25.7%. The same measure for `COc1ccc(-n2c(SCC(=O)Nc3ccc(-c4nc5ccccc5[nH]4)cc3)nc3ccccc3c2=O)cc1`: -24.4% (active). The same measure for `C#Cc1nc(C2=C(C)C(OC(=O)CCC(=O)O)CC2)cs1` (stereo not given): 90.7%; for `Oc1c(Cl)cc(Cl)c2ccc(CN3CCCCC3)nc12`: 44.7%. The same measure for `NS(=O)(=O)c1cccc(Nc2nc(SCC(=O)c3ccc([N+](=O)[O-])cc3)nc3ccccc23)c1`: 70.6%; for `CN(C)S(=O)(=O)c1oc(-c2ccccc2)nc1C#N`: 105%. Turning to `NC(=O)c1c(NC(=O)c2ccc(C3CCCCC3)cc2)sc2c1CCC(=O)C2`, the growth was 10.8%.

Turning to `Cc1ccc(C(=O)Nc2cccc(C(F)(F)F)c2)cc1Nc1nc(-c2cnccn2)nc2c1cnn2C`, the growth is 70.8%. The same measure for `N#Cc1c(-c2ccc(Cl)cc2)nc(SCc2ccc([N+](=O)[O-])cc2)nc1N1CCNCC1`: 5.31% (active). As for `CCOC(=O)c1c(Nc2ccccc2)nn2c(N)c(C#N)c(-c3ccc(Cl)cc3)nc12`, the growth is 46%. The same measure for `CN1CCN(Cc2ccc(NC(=O)c3cncc(C#Cc4cnc5ccc(N6CCSCC6)nn45)c3)cc2C(F)(F)F)CC1`: -24.5% (active). The same measure for `CN(C)CCCOc1c2ccc(Cl)cc2nc2c1oc1ccc(Cl)cc12`: -45.3% (active). Take `O=C(N/N=C/c1ccc(Br)s1)c1[nH]c2ccc(Br)cc2c1-c1ccccc1`: the growth was 28.8%.

Turning to `CSc1ccc2c(c1)N(C(=O)/C(C#N)=C/c1c[nH]c3ccccc13)c1ccccc1S2`, the growth was 47.3%.

With `C[C@@H](Nc1c(C#N)cnc2ccc(-c3cnc(N)nc3)cc12)c1ccccc1`, the growth is 15.8%. Turning to `OC1CCN(CCCOc2c3ccccc3nc3c2oc2ccc(Cl)cc23)CC1`, the growth is 1.98% (active). Take `Cc1c(NC(=O)CSc2nc3sc4c(c3c(=O)n2-c2ccc(Cl)cc2)CCCC4)c(=O)n(-c2ccccc2)n1C`: the growth is 81.2%. The same measure for `COC(=O)C(Cc1ccccc1)NS(=O)(=O)/N=C1\NC(=O)NC1=C(Cl)Cl` (stereo not given): 105%.
